# An excerpt weighted towards active compounds, which were near 19% of everything screened.
# HepG2 tox = counter-screen for TGF-b inhibitors: cytotoxicity in HepG2 cells; HepG2 CAGA-GFP viability, ATP luminescence, 18 h; Potency, µM (top dose mostly 46.1 µM), usual class: cytotoxic; actives 0.76% (n = 410,000); AID 588856
#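 HepG2 CAGA-GFP cells (1000/well, DMEM with 1% FBS) received compound, then TGF-beta at 500 pg/mL final, and were incubated 18 hours at 37 degrees C. Viability was read by CellTiter-Glo luminescence. Media-only wells were set as complete cell-killing and DMSO as no toxicity.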
# DT40 TDP1 CPT = growth inhibition of DT40 Tdp1-/-;hTDP1 cells with camptothecin (screen for TDP1 inhibitors) | chicken DT40 Tdp1-/-;hTDP1 cells + 20 nM CPT, ATP luminescence, 48 h | Potency, µM (doses to about 46.2 µM), hits mostly inhibitors | actives 12% (n = 420,000) | AID 686979; further: nearly all actives have a fitted effect of over 55% in size
#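 Chicken DT40 Tdp1-/- cells complemented with human TDP1, 400 cells/well, exposed to compounds plus 20 nM camptothecin for at least 48 h at 37 C; viability read as ATP content by CellTiter-Glo luminescence.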
# IL1B secr inh = inhibitors of inflammasome signaling (IL-1 beta secretion); AID 743279; activity change, % at 57.5 µM; THP-1 LPS/ATP IL-1B secretion, AlphaLISA, 16 h; stronger effect = lower value; actives 4.7% (n = 360,000); in the data active means activity change below about -50%; inconclusive means mostly about -30% to -49%
#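 THP-1 cells pretreated 1 hr with compounds (up to 57.5 uM final), then stimulated with LPS (250 ng/mL final) plus ATP (1.25 mM final); secreted IL-1B measured by AlphaLISA after 16 hr, decreased signal indicating inhibition.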
# DT40 TDP1 no CPT = qHTS for Inhibitors of human tyrosyl-DNA phosphodiesterase 1 (TDP1): qHTS in cells in absence of CPT. DT40 Tdp1-/- hTDP1 cells, no CPT, ATP luminescence, 48 h. Potency, µM (doses to about 46.2 µM), usual class: inhibitors. actives 15% (n = 420,000). AID 686978, 2013; further: nearly all actives have a fitted effect of over 55% in size
#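 No-CPT arm: Tdp1-/-;hTDP1 DT40 cells (400/well) plus compounds, incubated ≥48 hr at 37 °C. Readout CellTiter-Glo luminescence.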
# TGFb inhibitor = inhibitors of TGF-b signaling; HepG2 CAGA-GFP TGF-b/SMAD3 reporter, GFP fluorescence, 18 h; TGF-beta stimulated, 500 pg/mL final; Potency, µM (doses to about 46.1 µM), most hits filed as inhibitors; actives 1.2% (n = 410,000); further: nearly all actives have a fitted effect of over 65% in size
#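 Using HEPG2 CAGA-GFP reporter cells at 1000 cells/well, we pinned test compounds, stimulated with recombinant TGF-beta (500 pg/mL final) and measured total well GFP after 18 h.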
# TDP1 inh = inhibitors of human tyrosyl-DNA phosphodiesterase TDP1; Q9NUW8; recombinant TDP1, AlphaScreen DNA substrate cleavage; Potency, µM (doses to about 130 µM), most hits filed as inhibitors; actives 0.28% (n = 350,000); further: nearly all actives have a fitted effect of over 40% in size
# Target sequence (Q9NUW8 whole entry, looked up): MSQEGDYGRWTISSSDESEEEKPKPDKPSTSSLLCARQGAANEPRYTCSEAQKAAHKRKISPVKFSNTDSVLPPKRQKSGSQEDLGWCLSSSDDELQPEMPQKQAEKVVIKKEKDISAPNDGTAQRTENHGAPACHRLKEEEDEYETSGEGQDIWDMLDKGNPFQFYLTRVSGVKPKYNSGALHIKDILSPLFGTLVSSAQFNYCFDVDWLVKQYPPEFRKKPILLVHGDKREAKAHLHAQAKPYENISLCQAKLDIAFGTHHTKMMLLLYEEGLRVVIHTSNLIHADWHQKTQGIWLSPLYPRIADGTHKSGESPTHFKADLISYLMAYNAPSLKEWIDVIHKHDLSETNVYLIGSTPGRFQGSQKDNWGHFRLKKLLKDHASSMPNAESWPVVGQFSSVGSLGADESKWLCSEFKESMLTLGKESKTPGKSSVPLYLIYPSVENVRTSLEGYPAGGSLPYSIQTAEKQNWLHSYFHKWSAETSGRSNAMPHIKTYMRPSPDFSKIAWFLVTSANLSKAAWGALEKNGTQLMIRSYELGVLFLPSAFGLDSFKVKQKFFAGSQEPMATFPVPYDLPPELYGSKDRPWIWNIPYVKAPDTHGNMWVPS
#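 Signal: AlphaScreen proximity between streptavidin donor and anti-FITC acceptor beads on intact substrate. Reaction: Tdp1 1 nM, substrate 15 nM final, 5 min RT after 15 min compound preincubation.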
# A number is an active result; - = inactive; ? = inconclusive; . = no result given; [ ] = dose if it differs, or a comment. Unless noted, the call rests on the fitted dose curve; in most records, active means well fitted curve in the direction sought with a large enough effect; inconclusive means small, poorly fitted or top-dose-only effect, or another doubt; inactive means no such curve, though single readings can be large; an effect the other way counts as inactive or inconclusive.
SMILES,HepG2 tox,DT40 TDP1 CPT,IL1B secr inh,DT40 TDP1 no CPT,TGFb inhibitor,TDP1 inh
CC(=O)c1c[nH]c(C(=O)Nc2ccc(N3CCCCCC3)cc2)c1,-,?,-,?,-,-
CCOc1ccccc1CN1CCC(n2nccc2NC(=O)CCCc2ccccc2)CC1,-,?,?,18µM,?,-
Cc1cc(C)cc(N(C(=O)c2csnn2)C(C(=O)NC(C)(C)C)c2ccccn2)c1 (centres undefined),-,-,-,-,-,-
Cc1ccc(N2C(=O)N3[C@H](c4ccc(Br)cc4)[C@@H]4C(=O)N(C(C)(C)C)C(=O)[C@@H]4[C@]3(C)C2=O)cc1,-,?,-,-,?,.
COc1ccc(/C=N/NC(=O)c2nonc2N)cc1OC,-,-,-,-,-,.
O=C(COc1ccccc1)N(Cc1cccnc1)c1nc2c(F)cccc2s1,-,-,.,-,?,-
COc1ccc(NC(=O)C23CC4CC(C2)CC(n2cnc(Br)n2)(C4)C3)c(OC)c1,-,?,-,?,-,-
Cc1cccc(C)c1NC(=S)NCCSc1ccc(Cl)cc1,-,?,-72,?,?,-
CC1(C(=O)NS(=O)(=O)C2CC2)CCCN(C(=O)c2ccc(F)cc2Cl)C1 (centres undefined),-,?,-,1.5µM,-,.
COC(=O)C1=C(COc2ccccc2)NC(=O)NC1c1ccc2ccccc2c1 (centres undefined),-,?,-,23µM,-,.
CS(=O)(=O)N1CCN(c2ccccc2NC(=O)Nc2cccc(Cl)c2)CC1,-,?,-,?,?,.
CCOC(=O)c1nc(-c2ccc(OC)c(OC)c2)no1,-,-,-,-,-,-
Cc1cc2nc(C3CCCCC3)c(Cc3cccc(Cl)c3)n2c(C)c1Br,.,-,-,-,.,.
CCCCN1C(=O)C(O)(CC(=O)c2ccco2)c2cc(Br)ccc21 (centres undefined),-,2.6µM,-,4.1µM,-,-
Cc1cnc(SCC2CCCO2)nc1C1CCCN(Cc2nc(-c3ccccc3)cs2)C1 (centres undefined),.,-[9.04 µM],.,?,.,.
COC(=O)c1ccc(Cl)cc1NC(=O)Nc1nnc(N2CCCC2)s1,-,-,.,-,?,-
CCc1cccc(C)c1NC(=S)N(CCN(C)C)C(C)c1ccco1 (centres undefined),-,18µM,-,?,-,-
Cc1cc(C)c2nc(NNC(=O)c3ccc(S(=O)(=O)N4CCCC(C)C4)cc3)sc2c1 (centres undefined),-,2.9µM,-,4.1µM,?,-
O=C(C[N+]1(CC#Cc2ccccc2)CCOCC1)c1ccccc1,-,?,-,16µM,-,-
O=C(COC(=O)c1cc(-c2ccc(Cl)s2)nc2ccccc12)NCc1ccco1,-,18µM,-,16µM,?,-
COc1ccc(OC)c(CNC(=O)CCCn2nc(C)c3c(C)n(-c4ccc(C)cc4)nc3c2=O)c1,-,23.1µM,.,20.6µM,?,-
Cc1c(CCOC(=O)C23CC4CC(CC(C)(C4)C2)C3)sc[n+]1CC(=O)c1ccccc1,-,23µM,?,21µM,?,-
CCN(CC)CCN(C(=O)c1ccco1)c1nc2c(C)cccc2s1,-,15µM,.,21µM,-,-
COc1ccc(CCNC(=O)c2nc(SCc3ccccc3F)ncc2Cl)cc1OC,-,18µM,.,23µM,?,-
COc1ccc2nc(C)cc(SCC(=O)NNC(=O)COc3ccc(C)cc3)c2c1,-,-,-,-,-,-
COc1ccc2c(c1)CCc1sc(NC(=O)c3ccc(Cl)cc3)nc1-2,-,18µM,.,21µM,?,-
O=C(COc1ccccc1)NCCc1csc(-c2ccc(F)cc2)n1,-,14.6µM,.,?,-,-
COc1ccccc1OCCC(=O)N1CCN(c2ccccc2OC)CC1,-,?,-,?,-,-
